# TSG101-PTAP inh: blocks PTAP/TSG101 interaction to inhibit HIV-1 budding | Q99816 | Fluorescence polarization, FITC-PTAP peptide / Tsg101 binding | Potency, µM (series often up to 115 µM), without a hit: at the highest dose activity change, negative = inhibition, usual class: inhibitors | 340,000 tested, under 10 active; active means well fitted inhibition curve with a large enough effect in the main read-out, with a control signal flat, not every such curve was filed as active; inconclusive means small, poorly fitted or top-dose-only effect, or effect the other way, or a change in a side signal; inactive means no such curve, though single readings can be large or run the other way; further: potency means the concentration at half of the fitted maximal effect; % of control where 0% means no effect
# Target sequence (Q99816 whole entry, looked up): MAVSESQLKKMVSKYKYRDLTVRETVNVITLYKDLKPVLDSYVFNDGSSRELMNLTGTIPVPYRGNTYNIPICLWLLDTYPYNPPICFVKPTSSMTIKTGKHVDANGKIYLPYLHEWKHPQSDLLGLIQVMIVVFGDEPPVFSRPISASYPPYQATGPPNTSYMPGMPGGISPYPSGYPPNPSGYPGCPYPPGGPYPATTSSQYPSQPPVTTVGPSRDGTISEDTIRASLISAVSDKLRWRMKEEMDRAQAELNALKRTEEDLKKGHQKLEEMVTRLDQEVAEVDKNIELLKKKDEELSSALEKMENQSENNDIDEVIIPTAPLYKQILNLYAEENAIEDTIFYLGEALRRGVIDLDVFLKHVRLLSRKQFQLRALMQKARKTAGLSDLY
#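 Fluorescence polarization binding of Tsg101 binding domain (10 uM final) to FITC-labeled PTAP peptide (50 nM final) in HEPES pH 7.5 buffer with NaCl, Tween 20, EDTA, TCEP. Compounds added before peptide; binding 20 min at RT.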
# IMPase Li cell: cell-permeable IMPase inhibitors with lithium potentiation | Potency, µM (doses to about 59.4 µM), for inactives: at the highest dose activity, negative = IMPase inhibition, usual class: inhibitors | AID 1457 | CHO-M1 cells, IP1 TR-FRET (IP-One), carbachol + lithium | hit rate 0.35% among 210,000;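 further: IP1 builds up when IMPase is blocked and the TR-FRET signal falls; potency means the concentration at half of the fitted maximal effect; plate controls were basal vehicle for no effect and high inhibitor control for full effect; nearly all actives have a fitted effect of over 50% in size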
#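 CHO cells stably expressing M1 receptor (2000/well, cultured 16–30 h) treated 30 min at 37C with compound plus low lithium. Cytosolic IP1 by TR-FRET (665/620 ratio and 620 channel) after 10 min lysis; AC50 by Hill fit.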
# AT treatment: potential ataxia-telangiectasia treatment; F2112 A-T fibroblasts, KAP-1 phosphorylation AlphaLISA; neocarzinostatin DNA damage 30 min before lysis; Potency, µM (highest dose often 57.5 µM), inactives show top-dose activation, actives largely listed as activators; hit rate 0.19% among 320,000; AID 485349; further: potency means the concentration at half of the fitted maximal effect; % of control where 0% means no effect; nearly all actives have a fitted effect of over 45% in size
#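 ATM-like activity read as KAP-1 phosphorylation via AlphaLISA donor/acceptor antibody pairs after lysis and 6 hr at 25C. Cells were ATM-null patient fibroblasts (F2112, hTERT), dosed 60 min, then exposed to the DSB inducer NCS for 30 min.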
# CBFb RUNX1 block: inhibitors of human CBF-beta and RUNX1 interaction. 230,000 tested, under 10 active. Potency, µM (series often up to 59.8 µM), for the others: at the top dose activity, negative = inhibition, actives largely listed as inhibitors. Q01196+Q13951. AlphaScreen CBFb-His/RUNX1-biotin binding, biochemical; further: % of control where 0% means no effect
#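 Compounds were screened at multiple concentrations against a preformed CBF-beta(His)/RUNX1(biotin) complex (30 nM of each) for 15 min at room temperature, followed by 90 min with nickel and streptavidin beads and AlphaScreen reading.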
# * hit, by the source's call; u = inconclusive; x = no result given; [ ] = remark or other dose. An excerpt weighted towards active compounds, which were near 0.37% of everything screened. Unless noted, the call rests on the fitted dose curve; in most records, active means well fitted curve in the direction sought with a large enough effect; inconclusive means small, poorly fitted or top-dose-only effect, or another doubt; inactive means no such curve, though single readings can be large; an effect the other way counts as inactive or inconclusive.
SMILES,TSG101-PTAP inh,IMPase Li cell,AT treatment,CBFb RUNX1 block
COc1ccc(C2C(C(=O)c3ccco3)=C(O)C(=O)N2c2nnc(C)s2)cc1 (stereo unspecified),-7%,11µM*,-2%,1%
CCOC(=O)Cn1c(=S)[nH]c2c(oc3ccc(Cl)cc32)c1=O,-2%,8.9µM*,2%,7%
Cn1cc(C(=O)N/N=C/c2ccc3c(c2)OCO3)c2ccccc21,2%,x,22µM*,3%
Cc1ccc(OC(F)F)c(NC(=O)Nc2cccc(C(F)(F)F)c2)c1,-7%,35%[38.3 µM],28µM*,2%
c1ccc(Sc2cnc3ccccc3n2)cc1,-3%,13µM*,x,7%
O=C(COC(=O)CSc1ccc2ccccc2c1Br)NC1CC1,0%,10µM*,-4%,5%
CCOc1ccc(C(=O)Nc2cc(C)c3c(=O)oc4ccccc4c3n2)cc1,0%,13µM*,7%,-1%
Cc1cc(-c2nnc3sc(-c4ccc(Cl)cc4Cl)nn23)n[nH]1,-4%,10µM*,-12%,-4%
CC(=O)N=c1sc2nc3ccccc3nc2n1N(C(C)=O)C(C)=O,-8%,13µM*,-1%,0%
COc1ccc(-c2noc(-c3ccccc3Cl)n2)cc1OC,-6%,8.9µM*,21%,-4%
CN(C)c1ccc(-c2nn3c(-c4ccc(Cl)cc4Cl)nnc3s2)cc1,x,13%[38.3 µM],7%,4%
CC1=NN(C(C#N)c2ccc(F)cc2)C(C)(C)C1 (stereo unspecified),0%,2%,0%,11%
O=C(CSc1nnc2c3ccccc3c3ccccc3c2n1)Nc1ccccc1F,0%,u,-2%,-3%
Cc1cc(C)nc(/N=C(\N)Nc2ccc(CC(=O)OC(C)C)cc2)n1,-1%,x,2%,x
O=C(COc1ccccc1)NC(=S)Nc1ccc2c3c(cccc13)CC2,0%,u,x,2%
Cc1cccc(/C=C(\c2nc3ccccc3[nH]2)S(=O)(=O)c2ccccc2)c1,0%,-8%,35µM*,1%
Cn1cc(CNC(=O)c2cc(-c3ccccc3)nc3ccc(Br)cc23)cn1,-5%,11µM*,12%,-19%
Cc1ccc(C#N)c(SCC(=O)Nc2nccs2)n1,0%,13µM*,6%,-1%
CC(=O)NNC(=O)CN1C(=O)/C(=C/c2ccccc2)SC1=S,-4%,x,3.2µM*,6%
O=C(CSc1nc2nc(-c3cccs3)cc(C(F)(F)F)c2c(=O)[nH]1)NCc1ccco1,-3%,8.9µM*,-4%,-3%
Cc1cccc(C(=O)N=C2SC3CS(=O)(=O)CC3N2c2ccccc2)c1 (stereo unspecified),0%,x,2%,x
CCC(CC)C(=O)Nc1ccc(-c2cn3cccnc3n2)cc1,-3%,x,12%,x
COc1ccc(-n2c(=O)c(-c3ccc(Cl)cc3)nc3cnc(N(C)C)nc32)cc1,x,2.8µM*,x,x
CCCCCCc1cc2cc(-c3nnc(-c4ccccc4O)o3)c(=O)oc2cc1O,u,-2%[38.3 µM],14%,7%
CCc1c(C#N)c(SCCC(=O)Nc2cccc(OC)c2)nc2c1C(=O)CC(C)(C)C2,-11%,25%[38.3 µM],-1%,11%
SMILES,TSG101-PTAP inh,IMPase Li cell,AT treatment,CBFb RUNX1 block
CCSc1nnc(-c2ccccc2SC)o1,-2%,11µM*,-4%,u
Cc1cccc(N2CCN(C(=O)Cn3cccc3)CC2)c1C,-8%,-3%[38.3 µM],14%,-9%
CCn1c(=O)cc(SCC(=O)NCc2ccc(C)cc2)c2ccccc21,-2%,-10%[38.3 µM],-6%,-11%
CC(C)(C)CC(C)(C)c1ccc(OCC(=O)N/N=C/c2ccc(S(=O)(=O)O)o2)cc1,1%,x,0%,-2%
CCOC(=O)c1sc2nc(C)nc(SCC(=O)NC(C)CCc3ccccc3)c2c1C (stereo unspecified),1%,10µM*,2%,8%
CC(C)c1ccc(OCC(=O)NC(=S)Nc2ccc3c4c(cccc24)CC3)cc1,2%,13µM*,-1%,-5%
Cc1ccc(-n2c(=S)[nH]c3nc4c(cc3c2=O)COC(C)(C)C4)cc1,-1%,2%,1%,6%
CCCn1c(NC(=O)c2ccc(F)cc2)nc2ccccc21,-1%,5%,18%,-8%
CC1CCN(CCCn2c(=S)[nH]c3c(sc4ccc([N+](=O)[O-])cc43)c2=O)CC1,-1%,5%,5%,-1%
